Compound activity as filed in PubChem BioAssay.
In the library only some 1.2% were active in any assay of this set; here they are far more common.
hERG WT inh: qHTS for Inhibitors of KCHN2 3.1: Wildtype qHTS; Voltage-gated inwardly rectifying potassium channel KCNH2 (Homo sapiens), Q12809; U2OS, BacMam KCNH2, thallium flux FluxOr; hits give low values; activity change, % at 1.84 µM; 0.37% of 340,000 active;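 active means maximum activity change below -70%; inconclusive means maximum activity change between -70% and -50%; inactive means maximum activity change above -50%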
Target sequence (Q12809 whole entry, looked up): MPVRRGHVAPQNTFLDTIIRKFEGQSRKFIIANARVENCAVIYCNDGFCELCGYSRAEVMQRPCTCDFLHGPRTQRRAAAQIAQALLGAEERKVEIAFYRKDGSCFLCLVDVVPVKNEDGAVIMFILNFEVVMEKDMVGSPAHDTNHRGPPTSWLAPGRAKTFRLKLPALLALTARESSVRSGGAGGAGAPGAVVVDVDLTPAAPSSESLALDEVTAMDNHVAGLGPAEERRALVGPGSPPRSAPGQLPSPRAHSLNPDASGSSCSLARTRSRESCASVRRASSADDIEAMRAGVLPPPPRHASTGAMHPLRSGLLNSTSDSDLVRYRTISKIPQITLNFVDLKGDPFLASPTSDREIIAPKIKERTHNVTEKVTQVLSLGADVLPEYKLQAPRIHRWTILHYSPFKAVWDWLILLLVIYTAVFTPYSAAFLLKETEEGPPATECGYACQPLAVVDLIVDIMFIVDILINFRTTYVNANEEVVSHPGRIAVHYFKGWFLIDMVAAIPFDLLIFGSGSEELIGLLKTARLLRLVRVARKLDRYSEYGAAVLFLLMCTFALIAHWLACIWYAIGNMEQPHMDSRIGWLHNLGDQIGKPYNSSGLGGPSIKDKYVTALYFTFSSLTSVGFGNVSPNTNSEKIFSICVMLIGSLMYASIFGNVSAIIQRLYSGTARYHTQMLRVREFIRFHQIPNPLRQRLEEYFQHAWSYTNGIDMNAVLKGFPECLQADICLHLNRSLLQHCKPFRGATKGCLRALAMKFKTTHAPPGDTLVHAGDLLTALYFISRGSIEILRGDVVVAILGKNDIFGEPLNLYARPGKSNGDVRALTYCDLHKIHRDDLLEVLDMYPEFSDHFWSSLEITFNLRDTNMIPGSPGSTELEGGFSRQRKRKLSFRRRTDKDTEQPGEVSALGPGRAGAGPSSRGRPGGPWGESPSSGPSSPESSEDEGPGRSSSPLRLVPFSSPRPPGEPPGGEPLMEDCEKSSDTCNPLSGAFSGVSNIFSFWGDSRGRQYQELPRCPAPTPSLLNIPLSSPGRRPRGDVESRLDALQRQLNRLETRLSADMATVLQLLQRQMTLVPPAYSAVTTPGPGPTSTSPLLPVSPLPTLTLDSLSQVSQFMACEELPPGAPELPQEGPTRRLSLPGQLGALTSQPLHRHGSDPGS
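U2OS cells were transduced with wild-type KCNH2 virus (2.03 x 10^8 / mL) for 4 h at room temperature, then cultured overnight at 37 C. Thallium flux was read with FluxOr dye. Rate constants were normalized to DMSO controls.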
Tb PGK inh: qHTS Assay to Find Inhibitors of Phosphoglycerate Kinase. Phosphoglycerate kinase, glycosomal (Trypanosoma brucei brucei), P07378. PGK/GAPDH coupled, Kinase-Glo luminescence, 60 min. Potency, µM (highest dose often 57.5 µM), for the others: at the top dose activity change, negative = inhibition, hits mostly inhibitors. 0.043% of 380,000 active. AID 602233, 2012; further: potency means the concentration at half of the fitted maximal effect; nearly all actives have a fitted effect of over 60% in size
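Luminescent ATP detection (Kinase-Glo Plus) follows a 60-minute room-temperature incubation, with wells lacking PGK as controls. Buffer: 100 mM TEA (pH 7.6), 5 mM MgCl2, 0.01% Tween-20. Coupling enzyme GAPDH (100 nM final) supplies unstable 1,3-BPG in-well.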
Pin1 inh: qHTS Assay to Find Inhibitors of Pin1; Peptidyl-prolyl cis-trans isomerase NIMA-interacting 1 (Homo sapiens), Q13526; Pin1 FP peptide displacement, HiFluor488, 10 min; Potency, µM (titrated, usually from 115 µM), inactives show top-dose activity, negative = inhibition, hits mostly inhibitors; 0.009% of 390,000 active; AID 504891, 2011; active means well fitted inhibition curve with a large enough effect in the polarisation, with a control signal flat, not every such curve was filed as active; inconclusive means small, poorly fitted or top-dose-only effect, or effect the other way, or a change in a side signal; inactive means no such curve, though single readings can be large or run the other way; the % refers to the polarisation; further: potency means the concentration at half of the fitted maximal effect
KCNH2 3.1 block: qHTS for Inhibitors of KCHN2 3.1: Mutant qHTS. activity change, % (tested at about 1.8 µM). U2OS KCNH2 3.1, thallium flux FluxOr; hits give low values. Potassium voltage-gated channel subfamily H member 2, brain isoform KCNH2 3.1 (human). 0.95% of 340,000 active;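 active means maximum activity change below -70%; inconclusive means maximum activity change from -70% to -50%; inactive means maximum activity change above -50%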;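 further: thallium influx rate constant from kinetic fluorescence after stimulation buffer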
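Channel expression came from 3.1 mutant virus (1.77 x 10^8 /mL) applied to suspended U2OS cells for 4 h. Flux was tracked with FluxOr dye plus Red40 quencher, and kinetic rate constants normalized to controls.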
RGS4 inhibitor: Inhibitors of Regulator of G Protein Signaling (RGS) 4: qHTS; Transcreener GDP fluorescence polarization, RGS4-accelerated GTP hydrolysis; Potency, µM (doses to about 114 µM), for inactives: at the highest dose activity change, negative = inhibition, most hits filed as inhibitors; 0.039% of 390,000 active; Regulator of G-protein signaling 4 (Homo sapiens), P49798; further: potency means the concentration at half of the fitted maximal effect; nearly all actives have a fitted effect of over 75% in size
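MLSMR compounds (23 nl, pin-transferred) preincubated 10 min at room temperature with a 500nM (2x) first reagent, then RGS4 at 900nM (2x) plus Transcreener GDP mix added; fluorescence polarization (620/688 nm) read before and after 90 min at 30 °C.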
GCN5L2 inh: qHTS Assay for Inhibitors of GCN5L2 | Histone acetyltransferase KAT2A (Homo sapiens), Q92830 | 0.21% of 390,000 active | Potency, µM (highest dose often 58.9 µM), without a hit: at the highest dose activity change, negative = inhibition, hits mostly inhibitors | GCN5L2 HAT assay, ThioGlo1 CoA-SH fluorescence; further: potency means the concentration at half of the fitted maximal effect
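ThioGlo1-coupled HAT assay: 20nM GCN5L2, 70uM acetyl-CoA, 75uM H3(1-25) peptide, pH 7.5. Fluorescence read at 340/540nm at start and after 20 min at room temperature.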
* marks the source's active call; other numbers are inactive results; i = inactive; ? = inconclusive; . = no result shown; [ ] = another dose, or the depositor's remark. Unless noted, the call rests on the fitted dose curve; in most records, active means well fitted curve in the direction sought with a large enough effect; inconclusive means small, poorly fitted or top-dose-only effect, or another doubt; inactive means no such curve, though single readings can be large; an effect the other way counts as inactive or inconclusive. On the % scale 0 is the no-effect control and ±100 the full control effect.

SMILES | hERG WT inh | Tb PGK inh | Pin1 inh | KCNH2 3.1 block | RGS4 inhibitor | GCN5L2 inh
COC(=O)c1ccc(NC(=O)c2nn(C)c3c2CS(=O)(=O)c2ccccc2-3)cc1 | . | 0% | 0% | . | -2% | 0%
O=C(O)c1c(Cl)c(Cl)c(Cl)c(Cl)c1-c1c2cc(I)c(=O)c(I)c-2oc2c(I)c(O)c(I)cc12 | . | . | . | . | . | 2µM*
COc1c(O)cc2c(c1O)[C@@H]1O[C@@H](CO)[C@@H](O)[C@@H](O)[C@@H]1OC2=O | . | . | . | . | . | 0%[21.4 µM]
COc1nnc(-c2ccc(C)cc2)c2ccccc12 | -4 | -1% | 0% | -90* | -7% | -7%
O=C(CNC(=O)C1CCCCC1)OCC(=O)c1ccc2c(c1)CCC2 | . | . | -7% | . | 1% | .
CCCN(CCC)Cc1c(C(=O)N/N=C/c2ccc(Br)cc2)nnn1-c1nonc1N | 12 | -4% | 1% | -78* | -4% | -14%
CN1C(=O)/C(=C\c2ccc(N(C)C)cc2)OC1=S | -101* | -4% | ? | -23 | -42%[56.9 µM] | -5%
O=C(N1CCOCC1)N(Cc1cccs1)C1CCCC1 | -18 | 5% | -14% | -80* | 40% | -2%
Cc1ccc(S(=O)(=O)CC(C)N2CCOCC2)c(S(=O)(=O)CC(C)N2CCOCC2)c1 (configuration not stated) | -224* | -13% | -7% | 8 | 4% | -5%
CCOc1ccc(Oc2ccc(Cl)cc2NC(=O)C2=COCCO2)cc1 | 4 | 6% | 2% | 15 | 1% | -3%
COc1ccc(CNCC(O)(c2ccccc2)c2ccc(Cl)cc2)cc1 (configuration not stated) | -22 | -5% | 2% | -72* | -12% | -2%
O=C(CN1C2=NCCCN2c2ccccc21)c1cccc(Br)c1 | 7 | i | 2% | ? | ? | 1%
NNC(=O)CN1C(CN2CCOCC2)=Nc2ccc(Br)cc2C1c1ccccc1 (configuration not stated) | -32 | 1% | ? | -73* | -11% | 0%
COc1cccc(-c2ccc3c(c2)C2CC3CCN2C(=O)c2ccc(Cl)cc2)c1 (configuration not stated) | -5 | 0% | 0% | . | -25% | .
O=C(NCc1ccc(C(F)(F)F)cc1)C1CC(c2ccccc2C(F)(F)F)=NO1 (configuration not stated) | 16 | -7% | 0% | -6 | 18% | 13%
N#Cc1nc(COc2ccc(Cl)cc2)oc1N1CCN(Cc2ccccc2)CC1 | -5 | -1% | 10% | . | 3% | -15%
CCCCn1c(O)c(/C=C/C=C/C=Nc2ccccc2)sc1=S | -3 | -9% | 28% | -40 | ? | ?
CCC(=O)N1CCN(c2ccc(Cl)cc2NC(=O)Cc2ccc(Cl)cc2)CC1 | 22 | -9% | 3% | -75* | -10% | -8%
O=c1cc(-c2ccccc2)n2c(SCc3ccccc3Cl)nnc2[nH]1 | . | -11% | -1% | . | -34% | -5%
CCCc1ncc(C(O)c2ccccc2OC)n1C (configuration not stated) | -201* | -5% | -4% | 7 | 26% | -3%
CCc1cccc2c1NC(=O)C21N2CCCC2C(C(=O)c2ccc3ccccc3c2)C12C(=O)Nc1ccccc12 (configuration not stated) | -2 | -7% | 16% | -113* | -18% | -5%
Cc1nn2c(N3CCN(CCO)CC3)c3c(nc2c1-c1ccccc1)CCCC3 | 2 | -1% | 3% | -94* | -8% | -2%
Cc1cccc(-n2c(=O)c3c(c4cc(C)ccc4n3C)n(CC(=O)NCC3CCCO3)c2=O)c1 (configuration not stated) | . | -3% | -1% | . | -2% | 0%
COc1cc2ccc(=O)oc2c(O[C@@H]2O[C@H](CO)[C@@H](O)[C@H](O)[C@H]2O)c1O | -4 | 7% | ? | -27 | -16% | 22µM*
O=C(CN1CCN(C(=O)c2ccccc2)CC1)Nc1ncc(Br)cc1Br | -20 | 4% | ? | -85* | 15% | 3%
SMILES | hERG WT inh | Tb PGK inh | Pin1 inh | KCNH2 3.1 block | RGS4 inhibitor | GCN5L2 inh
COc1cc(NS(=O)(=O)c2ccc(NC(=S)NC(=O)/C=C/c3ccco3)cc2)ncn1 | -6 | 20µM* | ? | -4 | -19% | -5%
CC(=O)c1ccc(NC(=O)CC2Oc3ccc(C)cc3NC2=O)cc1 (configuration not stated) | . | i | -5% | . | 9% | 2%
O=C(NCCc1nc2ccccc2[nH]1)/C(=C/c1ccc2c(c1)OCO2)NC(=O)c1ccc(Cl)cc1Cl | -165* | -6% | 0% | -107* | ? | 0%
CN(Cc1cccs1)c1ncnc2ccc(-c3ccc4cnn(C)c4c3)cc12 | . | . | 7% | . | . | .
O=C(Nc1ccc(F)cc1F)NC1CC1 | 17 | -3% | 2% | 7 | -5% | 1%
O=C(c1cc([N+](=O)[O-])ccc1N1CCOCC1)N1CCCCC1 | -7 | 2% | 6% | 6 | 10% | -1%
CCCn1c2ccccc2c2cnn(CC(=O)NCC3CCN(Cc4ccc(F)cc4)CC3)c(=O)c21 | . | -2% | 1% | . | 16% | -6%
COc1ccc(CC2(CO)CCN(C(C)Cc3ccc(Cl)cc3)CC2)cc1 (configuration not stated) | -93* | -1% | 2% | -93* | 16% | 1%
CCN(CC(=O)Nc1c(F)cccc1F)C(=O)c1ccccc1F | -25 | -3% | 2% | -5 | 13% | -12%
O=C(CSc1cccc[n+]1[O-])CSc1cccc[n+]1[O-] | -5 | -3% | 1% | 7 | -6% | -9%
Cc1cc(NS(=O)(=O)c2ccc(NC(=O)COc3ccccc3Br)cc2)no1 | . | -1% | -4% | . | -14% | -4%
Cc1nc2sc(-c3ccccc3)cc2c(=O)n1N | 3 | 20µM* | 6% | -13 | 8% | -2%
CCCN1C(=O)C2(c3ccccc31)c1c(oc3ccccc3c1=O)C(=O)N2CCCOC(C)C (configuration not stated) | . | 7% | -13% | . | -1% | -1%
CCC(C)NC(=O)c1ccc2nc(Cc3ccc(OC)cc3)oc2c1 (configuration not stated) | -7 | 8% | -10% | 8 | -1% | 2%
